Many of the other results were omitted from the sample, so the strongest signals are more common in it than they were.
Experiments:
Experiment in all cases: glycan array binding signal (z-score within array); higher = stronger binding
Details in all cases: glycan notation: IUPAC condensed, linker removed
Fuc(a1-2)Gal(b1-3)GalNAc = target: Fuc(a1-2)Gal(b1-3)GalNAc
In short: (§1)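 From the Consortium for Functional Glycomics database, 3228 arrays were curated, keeping only those whose protein sequence was available. Binding is given as a within-array Z-score averaged across arrays sharing a protein sequence and across linkers. Negative Z-scores can be read as non-binding.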

[1] = target: Fuc(a1-2)Gal(b1-3)[Fuc(a1-4)]GlcNAc(b1-3)[Gal(b1-4)GlcNAc(b1-6)]Gal(b1-4)Glc
In short: as §1

[2] = target: Fuc(a1-2)[Gal(a1-3)]Gal(b1-4)GlcNAc(b1-6)GalNAc
In short: as §1

[3] = target: Fuc(a1-2)[GalNAc(a1-3)]Gal(b1-3)GalNAc(a1-3)[Fuc(a1-2)]Gal(b1-4)GlcNAc
In short: as §1

[4] = target: Fuc(a1-2)[GalNAc(a1-3)]Gal(b1-3)GlcNAc
In short: as §1

[5] = target: Fuc(a1-2)[GalNAc(a1-3)]Gal(b1-3)GlcNAc(b1-6)GalNAc
In short: as §1

[6] = target: Fuc(a1-2)[GalNAc(a1-3)]Gal(b1-4)GlcNAc(b1-3)Gal(b1-4)GlcNAc
In short: as §1

[7] = target: Fuc(a1-2)[GalNAc(a1-3)]Gal(b1-4)GlcNAc(b1-3)Gal(b1-4)GlcNAc(b1-3)Gal(b1-4)GlcNAc
In short: as §1

[8] = target: Fuc(a1-2)[GalNAc(a1-3)]Gal(b1-4)GlcNAc(b1-6)GalNAc
In short: as §1

[9] = target: Fuc(a1-2)[GalNAc(a1-3)]Gal(b1-4)[Fuc(a1-3)]GlcNAc
In short: as §1

[10] = target: Gal(a1-3)Gal(b1-3)GlcNAc(b1-6)GalNAc
In short: as §1

Gal(a1-3)Gal(b1-4)Glc = target: Gal(a1-3)Gal(b1-4)Glc
In short: as §1

Gal(a1-4)GlcNAc = target: Gal(a1-4)GlcNAc
In short: as §1

[11] = target: Gal(b1-3)GlcNAc(b1-6)[Gal(b1-3)]GalNAc
In short: as §1

Gal(b1-4)Glc6S = target: Gal(b1-4)Glc6S
In short: as §1

Gal(b1-4)GlcNAc(b1-2)Man = target: Gal(b1-4)GlcNAc(b1-2)Man
In short: as §1

[12] = target: Gal(b1-4)GlcNAc(b1-2)[Gal(b1-4)GlcNAc(b1-4)]Man(a1-3)[Gal(b1-4)GlcNAc(b1-2)Man(a1-6)]Man(b1-4)GlcNAc(b1-4)GlcNAc
In short: as §1

[13] = target: Gal(b1-4)GlcNAc(b1-2)[Gal(b1-4)GlcNAc(b1-4)]Man(a1-3)[GlcNAc(b1-4)][Gal(b1-4)GlcNAc(b1-2)[Gal(b1-4)GlcNAc(b1-6)]Man(a1-6)]Man(b1-4)GlcNAc(b1-4)GlcNAc
In short: as §1

[14] = target: Gal(b1-4)GlcNAc(b1-3)Gal(b1-4)GlcNAc(b1-3)Gal(b1-4)GlcNAc(b1-2)Man(a1-3)[Gal(b1-4)GlcNAc(b1-3)Gal(b1-4)GlcNAc(b1-3)Gal(b1-4)GlcNAc(b1-2)Man(a1-6)]Man(b1-4)GlcNAc(b1-4)[Fuc(a1-6)]GlcNAc
In short: as §1

[15] = target: Gal(b1-4)GlcNAc(b1-6)[Gal(b1-4)GlcNAc(b1-3)]GalNAc
In short: as §1

[16] = target: Gal3S(b1-4)[Fuc(a1-3)]GlcNAc6S
In short: as §1

Gal3S4S(b1-4)GlcNAc = target: Gal3S4S(b1-4)GlcNAc
In short: as §1

GalNAc3S(b1-4)GlcNAc = target: GalNAc3S(b1-4)GlcNAc
In short: as §1

GalNAc6S(b1-4)GlcNAc = target: GalNAc6S(b1-4)GlcNAc
In short: as §1

[17] = target: GlcNAc(b1-2)Man(a1-3)[GlcNAc(b1-2)Man(a1-6)]Man(b1-4)GlcNAc(b1-4)GlcNAc
In short: as §1

GlcNAc(b1-6)GalNAc = target: GlcNAc(b1-6)GalNAc
In short: as §1

Kdn(a2-3)Gal(b1-3)GalNAc = target: Kdn(a2-3)Gal(b1-3)GalNAc
In short: as §1

[18] = target: Man(a1-2)Man(a1-3)[Man(a1-2)Man(a1-6)]Man
In short: as §1

[19] = target: Man(a1-3)[Man(a1-6)]Man(a1-6)[Man(a1-3)]Man(b1-4)GlcNAc(b1-4)GlcNAc
In short: as §1

[20] = target: Neu5Ac(a2-3)Gal(b1-3)GlcNAc(b1-3)Gal(b1-3)GlcNAc
In short: as §1

[21] = target: Neu5Ac(a2-3)Gal(b1-3)GlcNAc(b1-4)Gal(b1-4)Glc
In short: as §1

[22] = target: Neu5Ac(a2-3)Gal(b1-4)GlcNAc(b1-2)Man(a1-3)[GlcNAc(b1-4)][Neu5Ac(a2-3)Gal(b1-4)GlcNAc(b1-2)Man(a1-6)]Man(b1-4)GlcNAc(b1-4)GlcNAc
In short: as §1

[23] = target: Neu5Ac(a2-3)Gal(b1-4)GlcNAc(b1-2)Man(a1-3)[Neu5Ac(a2-3)Gal(b1-4)GlcNAc(b1-2)Man(a1-6)]Man(b1-4)GlcNAc(b1-4)[Fuc(a1-6)]GlcNAc
In short: as §1

[24] = target: Neu5Ac(a2-3)Gal(b1-4)GlcNAc(b1-2)[Neu5Ac(a2-3)Gal(b1-4)GlcNAc(b1-6)]Man(a1-6)[Neu5Ac(a2-3)Gal(b1-4)GlcNAc(b1-2)Man(a1-3)]Man(b1-4)GlcNAc(b1-4)GlcNAc
In short: as §1

[25] = target: Neu5Ac(a2-3)Gal(b1-4)[Fuc(a1-3)]GlcNAc(b1-3)Gal(b1-4)GlcNAc
In short: as §1

[26] = target: Neu5Ac(a2-3)Gal6S(b1-4)GlcNAc
In short: as §1

Neu5Ac(a2-3)GalNAc = target: Neu5Ac(a2-3)GalNAc
In short: as §1

Neu5Ac(a2-6)Gal(b1-4)Glc = target: Neu5Ac(a2-6)Gal(b1-4)Glc
In short: as §1

[27] = target: Neu5Ac(a2-6)Gal(b1-4)GlcNAc(b1-2)Man(a1-6)Man(b1-4)GlcNAc(b1-4)GlcNAc
In short: as §1

[28] = target: Neu5Ac(a2-6)Gal(b1-4)GlcNAc(b1-2)[Neu5Ac(a2-6)Gal(b1-4)GlcNAc(b1-4)]Man(a1-3)[GlcNAc(b1-4)][Neu5Ac(a2-6)Gal(b1-4)GlcNAc(b1-4)Man(a1-6)]Man(b1-4)GlcNAc(b1-4)GlcNAc
In short: as §1

[29] = target: Neu5Ac(a2-6)Gal(b1-4)GlcNAc(b1-3)Gal(b1-4)GlcNAc
In short: as §1

[30] = target: Neu5Ac(a2-6)Gal(b1-4)GlcNAc(b1-3)Gal(b1-4)GlcNAc(b1-3)GalNAc
In short: as §1

Neu5Ac(a2-6)GalNAc = target: Neu5Ac(a2-6)GalNAc
In short: as §1

[31] = target: Neu5Ac(a2-8)Neu5Ac(a2-8)Neu5Ac(a2-8)Neu5Ac(a2-3)[GalNAc(b1-4)]Gal(b1-4)Glc
In short: as §1

[32] = target: Neu5Ac9Ac(a2-3)Gal(b1-4)GlcNAc
In short: as §1

[33] = target: Neu5Gc(a2-8)Neu5Gc(a2-6)Gal(b1-4)GlcNAc
In short: as §1

B1: Cohesin-marm-DC-ASGPR-CRD (protein)
chain: LDITSHHHHHHDDLDAVRIKVDTVNAKPGDTVRIPVRFSGIPSKGIANCDFVYSYDPNVLEIIEIEPGDIIVDPNPDKSFDTAVYPDRKIIVFLFAEDSGTGAYAITKDGVFATIVAKVKEGAPNGLSVIKFVEVGGFANNDLVEQKTQFFDGGVNVGDTTEPATPTTPVTTPTTTDDLDAASCPINWVEHQGSCYWFSRSGKTWPEAERYCQLENTHLVVINSREEQNFVQAHLGSAYTWMGLSDPEGVWKWVDGTDYSSGFQNWKPGQPDDWQGHGLGGGEDCAHFHPDGRWNDDVCQRSYHWVCEAGLTQASQDSH
glycan array binding signal (z-score) (Fuc(a1-2)Gal(b1-3)GalNAc): -0.443 | glycan array binding signal (z-score) [1]: -0.444 | glycan array binding signal (z-score) [2]: -0.449 | glycan array binding signal (z-score) [3]: 3.71 | glycan array binding signal (z-score) [4]: 2.96 | glycan array binding signal (z-score) [5]: 2.04 | glycan array binding signal (z-score) [6]: 2.91 | glycan array binding signal (z-score) [7]: 2.99 | glycan array binding signal (z-score) [8]: 2.6 | glycan array binding signal (z-score) [9]: 3.78 | glycan array binding signal (z-score) [10]: 2.92 | glycan array binding signal (z-score) (Gal(a1-3)Gal(b1-4)Glc): -0.398 | glycan array binding signal (z-score) (Gal(a1-4)GlcNAc): -0.402 | glycan array binding signal (z-score) [11]: -0.041 | glycan array binding signal (z-score) (Gal(b1-4)Glc6S): -0.377 | glycan array binding signal (z-score) (Gal(b1-4)GlcNAc(b1-2)Man): 3.13 | glycan array binding signal (z-score) [12]: -0.44 | glycan array binding signal (z-score) [13]: -0.305 | glycan array binding signal (z-score) [14]: -0.304 | glycan array binding signal (z-score) [15]: -0.405 | glycan array binding signal (z-score) [16]: -0.069 | glycan array binding signal (z-score) (Gal3S4S(b1-4)GlcNAc): -0.425 | glycan array binding signal (z-score) (GalNAc3S(b1-4)GlcNAc): -0.449 | glycan array binding signal (z-score) (GalNAc6S(b1-4)GlcNAc): 3 | glycan array binding signal (z-score) [17]: -0.449 | glycan array binding signal (z-score) (GlcNAc(b1-6)GalNAc): 2.94 | glycan array binding signal (z-score) (Kdn(a2-3)Gal(b1-3)GalNAc): -0.362 | glycan array binding signal (z-score) [18]: -0.447 | glycan array binding signal (z-score) [19]: -0.452 | glycan array binding signal (z-score) [20]: -0.433 | glycan array binding signal (z-score) [21]: -0.449 | glycan array binding signal (z-score) [22]: -0.448 | glycan array binding signal (z-score) [23]: -0.449 | glycan array binding signal (z-score) [24]: -0.331 | glycan array binding signal (z-score) [25]: -0.388 | glycan array binding signal (z-score) [26]: -0.447 | glycan array binding signal (z-score) (Neu5Ac(a2-3)GalNAc): -0.435 | glycan array binding signal (z-score) (Neu5Ac(a2-6)Gal(b1-4)Glc): -0.421 | glycan array binding signal (z-score) [27]: -0.446 | glycan array binding signal (z-score) [28]: -0.368 | glycan array binding signal (z-score) [29]: -0.46 | glycan array binding signal (z-score) [30]: -0.378 | glycan array binding signal (z-score) (Neu5Ac(a2-6)GalNAc): 3.16 | glycan array binding signal (z-score) [31]: 3.12 | glycan array binding signal (z-score) [32]: -0.447 | glycan array binding signal (z-score) [33]: -0.447
